# Reference: PubChem BioAssay (EPA / NIEHS)
# Activity calls are given as the source filed them. Rule for the calls: active = hit-call score of the fitted dose curve at least 0.9, where 1 is the maximum; inactive = score below 0.9.
# Columns and labels:
# Details in all cases: mRNA level, 48 h; actives raise or lower the signal
# [1] = read-out: Insulin Like Growth Factor 1 (IGF1), IGF1 (gene 3479); experiment: LTEA_HepaRG_IGF1: Life Technologies and Expression Analysis (LTEA) Assay for Insulin Like Growth Factor 1 (IGF1) using HepaRG (AID 2283506)
# Method in brief: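 Endpoint: IGF1 mRNA change by qRT-PCR, housekeeping-normalized, fitted bidirectionally relative to 0.5% DMSO vehicle. Human HepaRG cells were treated 48 h in serum-free induction medium, eight half-log concentrations topping at 100 uM.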
# [2] = read-out: Intercellular Adhesion Molecule 1 (ICAM1), ICAM1 (gene 3383); experiment: LTEA_HepaRG_ICAM1: Life Technologies and Expression Analysis (LTEA) Assay for Intercellular Adhesion Molecule 1 (ICAM1) using HepaRG (AID 2283507)
# Method in brief: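 ICAM1 transcript levels measured by qRT-PCR, normalized to three housekeeping genes (ACTB, GAPDH, POLR2A), after 48 h chemical exposure of HepaRG cells. Duplicate eight-point half-log series from 100 uM in 0.5% DMSO; gain or loss fitted against vehicle.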
# [3] = read-out: Insulin-like growth factor-binding protein 1 (IGFBP1), IGFBP1 (gene 3484); experiment: LTEA_HepaRG_IGFBP1: Life Technologies and Expression Analysis (LTEA) Assay for Insulin-like growth factor-binding protein 1 (IGFBP1) using HepaRG (AID 2283508)
# Method in brief: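 Read-out is qRT-PCR transcript level normalized to three housekeeping genes, fitted in both directions against 0.5% DMSO. Differentiated HepaRG cells received eight half-log concentrations (top 100 uM) in duplicate for 48 h in serum-free induction medium.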
# [4] = read-out: Interleukin 6 (IL6), IL6 (gene 3569); experiment: LTEA_HepaRG_IL6: Life Technologies and Expression Analysis (LTEA) Assay for Interleukin 6 (IL6) using HepaRG (AID 2283509)
# Method in brief: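 qRT-PCR read-out of IL6 transcript, normalized to three housekeeping genes, after 48 h chemical exposure of HepaRG cells; 8-point half-log series, top 100 uM, 0.5% DMSO vehicle. Bidirectional curve fitting against DMSO baseline.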
# [5] = read-out: Interleukin 6 Receptor (IL6R), IL6R (gene 3570); experiment: LTEA_HepaRG_IL6R: Life Technologies and Expression Analysis (LTEA) Assay for Interleukin 6 Receptor (IL6R) using HepaRG (AID 2283510);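 for AC50: differentiated human HepaRG liver cells in serum-free induction medium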
# Method in brief: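 In this HepaRG screen, test chemicals act on cells for 48 h at up to 100 uM (eight half-log points, duplicate wells). IL6R expression is quantified by qRT-PCR after normalization to ACTB, GAPDH and POLR2A, with DMSO as baseline.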
# [6] = read-out: Keratin 19 (KRT19), KRT19 (gene 3880); experiment: LTEA_HepaRG_KRT19: Life Technologies and Expression Analysis (LTEA) Assay for Keratin 19 (KRT19) using HepaRG (AID 2283512)
# Method in brief: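 KRT19 transcript measured by TaqMan qRT-PCR, referenced to three housekeeping genes, after HepaRG cells received test chemicals for 48 h. Eight half-log concentrations, top 100 uM, 0.5% DMSO vehicle; increases and decreases both fitted.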
# [7] = read-out: Lipase C (LIPC), LIPC (gene 3990); experiment: LTEA_HepaRG_LIPC: Life Technologies and Expression Analysis (LTEA) Assay for Lipase C (LIPC) using HepaRG (AID 2283514)
# Method in brief: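 HepaRG, 48 h exposure, 8-pt half-log series from 100 uM in 0.5% DMSO, duplicates. Readout: LIPC mRNA by Fluidigm qRT-PCR, housekeeping-normalized (ACTB/GAPDH/POLR2A). Gain or loss fitted bidirectionally against DMSO baseline.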
# [8] = read-out: Lipoprotein lipase (LPL), LPL (gene 4023); experiment: LTEA_HepaRG_LPL: Life Technologies and Expression Analysis (LTEA) Assay for Lipoprotein lipase (LPL) using HepaRG (AID 2283515)
# Method in brief: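 HepaRG, 48 h exposure, 8-pt half-log dilutions from 100 uM, 0.5% DMSO vehicle, duplicates; qRT-PCR (Fluidigm array) of LPL mRNA vs housekeeping genes; bidirectional curve fit relative to DMSO baseline.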
# [9] = read-out: JUN Transcription Factor, JUN (gene 3725); experiment: LTEA_HepaRG_JUN: Life Technologies and Expression Analysis (LTEA) Assay for JUN Transcription Factor using HepaRG (AID 2283513)
# Method in brief: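 Gene-expression endpoint: JUN mRNA (qRT-PCR, normalized to three reference genes) in HepaRG cultures treated 48 h with chemicals, duplicate wells, 100 uM maximum with half-log dilutions; bidirectional fitting relative to 0.5% DMSO.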
Compound,outcome [1],outcome [2],outcome [3],outcome [4],outcome [5],outcome [6],outcome [7],outcome [8],outcome [9],AC50 [1],AC50 [4],AC50 [5],AC50 [6],AC50 [7]
CCCC(=NOCC)C1=C(O)CC(CC(C)SCC)CC1=O (stereo not given),inactive,inactive,inactive,inactive,inactive,inactive,inactive,inactive,,,,,,
O=c1n(Cl)c(=O)n(Cl)c(=O)n1Cl,inactive,inactive,inactive,inactive,inactive,inactive,inactive,inactive,inactive,,,,,
CC1(C)C(C(=O)OC(C#N)c2cccc(Oc3ccccc3)c2)C1(C)C (stereo not given),inactive,inactive,inactive,inactive,inactive,inactive,inactive,inactive,,,,,,
COCC(C)N(C(=O)CCl)c1c(C)csc1C (stereo not given),,inactive,inactive,,inactive,,inactive,inactive,inactive,50 µM (active),22.7 µM (active),,,
COCC(=O)N(c1c(C)cccc1C)C(C)C(=O)OC (stereo not given),inactive,inactive,inactive,inactive,inactive,inactive,inactive,inactive,,,,,,
CCN(CC)C(=O)C(C)Oc1cccc2ccccc12 (stereo not given),,inactive,inactive,inactive,,,,inactive,,66.3 µM (active),,20.3 µM (active),50 µM (active),69.6 µM (active)
CC1(C)CON(Cc2ccccc2Cl)C1=O,,inactive,inactive,inactive,inactive,inactive,inactive,inactive,inactive,25.6 µM (active),,,,
Cc1cc(C)nc(Nc2ccccc2)n1,inactive,inactive,inactive,inactive,inactive,,inactive,inactive,inactive,,,,18.7 µM (active),
CNC(=O)Oc1cccc2ccccc12,inactive,inactive,inactive,inactive,inactive,inactive,inactive,inactive,,,,,,
